From PubChem BioAssay (NCI) come the findings set out here.

Compounds without any hit were thinned out: in the full panel of roughly 83,000, 20% have a hit.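 Negative percent growth values reflect cell death: -40 means 40% of the cells present at the start died, and -100 means all died.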 A number with no mark means an inactive call. Active and inactive are the calls of the source. The calls were made as follows: active = growth percent below 10; inactive = the rest.

Some test systems named below: NCI-H23 lung; NCI-H226 lung; NCI-H322M lung; HOP-62 NSCLC; NCI-H460 lung; HOP-92 NSCLC; NCI-H522 lung; A549/ATCC NSCLC; 786-0 renal; COLO 205 colon.
What all share (assay): NCI-60 one-dose screen, 48 h (100 = growth as untreated, 0 = no growth, -100 = all killed)
Common to all, as to conditions: 10 µM unless noted

As for `COC(=O)c1ccc(-c2c(-c3ccccc3)c(F)c3oc(C(=O)OC)c(N)c3c2-c2ccccc2)cc1`, the growth with NCI-H23 lung is 87%; in the experiment on NCI-H226 lung, 100%; in the experiment with NCI-H322M lung it was 97.1%; with HOP-62 NSCLC, 94%; with NCI-H460 lung, 99.7%; in the experiment on HOP-92 NSCLC, 85.1%. Moreover, the growth in the experiment on NCI-H522 lung was 83.4%; with A549/ATCC NSCLC, 98.9%; in the experiment with 786-0 renal it was 103%; with COLO 205 colon, 99.7%.
On to `CNc1nc2ccccc2n2c(-c3ccc(O)c(O)c3)cnc12`, for which the growth in the experiment with NCI-H23 lung was 16.1%; with NCI-H226 lung, -14.9% (active); in the experiment with NCI-H322M lung, 38.8%; in the experiment on HOP-62 NSCLC, 26.5%; in the experiment on NCI-H460 lung, 3.63% (active); with HOP-92 NSCLC, 13.9%. The growth in the experiment with NCI-H522 lung is -39.6% (active); with A549/ATCC NSCLC, 15.9%; in the experiment on 786-0 renal it was 24.7%; in the experiment on COLO 205 colon, -54.3% (active).
`Nc1cc(-c2c[nH]c3ccc(Br)cc23)nc2cc(-c3c[nH]c4ccccc34)nn12`: the growth in the experiment on NCI-H23 lung was -68.9% (active); in the experiment with NCI-H226 lung, 3.69% (active); with NCI-H322M lung it was -18.8% (active); in the experiment on HOP-62 NSCLC, -61.9% (active); with NCI-H460 lung, -53.1% (active); in the experiment with HOP-92 NSCLC, -50.8% (active). Moreover, the growth in the experiment with NCI-H522 lung is -77% (active); in the experiment on A549/ATCC NSCLC, -47.2% (active); in the experiment with 786-0 renal, -68.2% (active); in the experiment with COLO 205 colon it was -87% (active).
On to `COc1sc(/C=N/NC(=O)c2[nH]c3ccc(Br)cc3c2-c2ccccc2)cc1Cl`, for which the growth was -41.9% (active) with NCI-H23 lung; -17.8% (active) with NCI-H226 lung; 13.3% with NCI-H322M lung; -27% (active) with HOP-62 NSCLC; 1.26% (active) with NCI-H460 lung; -7.87% (active) in the experiment on HOP-92 NSCLC. In addition, the growth in the experiment with NCI-H522 lung is -39% (active); with A549/ATCC NSCLC, -20.2% (active); in the experiment with 786-0 renal, -49.8% (active); in the experiment with COLO 205 colon it was -60.9% (active).
Regarding `N/C(=N\c1nc2ccc([N+](=O)[O-])cc2s1)NC(=O)Nc1ccccc1Cl`, the growth is 44.6% in the experiment with NCI-H23 lung; 23.7% in the experiment with NCI-H226 lung; 61.7% in the experiment with NCI-H322M lung; 51.3% in the experiment on HOP-62 NSCLC; 11.3% in the experiment with NCI-H460 lung; 17.2% with HOP-92 NSCLC. Further, the growth with NCI-H522 lung is 5.69% (active); in the experiment on A549/ATCC NSCLC, 9.92% (active); in the experiment with 786-0 renal it was -32% (active); in the experiment with COLO 205 colon, 49.3%.
With `O=C(NN1C(=O)/C(=C/C=C/c2ccc([N+](=O)[O-])o2)SC1=S)c1ccc(O)cc1`, the growth in the experiment on NCI-H23 lung is -85.7% (active); with NCI-H226 lung it was -86.3% (active); in the experiment on NCI-H322M lung, -78.5% (active); in the experiment with HOP-62 NSCLC, -99.5% (active); in the experiment with NCI-H460 lung, -54% (active); in the experiment on HOP-92 NSCLC it was -81% (active). In addition, the growth was -98.1% (active) with NCI-H522 lung, -81.5% (active) in the experiment with A549/ATCC NSCLC, -90.4% (active) with 786-0 renal and -94.8% (active) in the experiment with COLO 205 colon.
`CCCCNc1ccc2c3c(cccc13)C(=O)N(c1cccc(-c3nn(-c4ccccc4)cc3-c3nc4ccccc4s3)c1)C2=O`: the growth in the experiment on NCI-H23 lung is 93.1%; in the experiment on NCI-H226 lung, 83.5%; in the experiment on NCI-H322M lung, 104%; in the experiment with HOP-62 NSCLC, 107%; in the experiment on NCI-H460 lung it was 110%; in the experiment with HOP-92 NSCLC, 100%. Besides, the growth in the experiment on NCI-H522 lung was 99.1%; in the experiment with A549/ATCC NSCLC, 117%; in the experiment on 786-0 renal, 101%; in the experiment on COLO 205 colon, 109%.
Consider `Clc1ccc(-c2nc3c4c(-c5ccccc5)c(-c5ccccc5)n(Cc5ccccc5)c4ncn3n2)cc1`, for which the growth with NCI-H23 lung is 2.75% (active); in the experiment on NCI-H226 lung it was -3.39% (active); in the experiment on NCI-H322M lung it was 21%; with HOP-62 NSCLC, 19.8%; in the experiment on NCI-H460 lung, 3.08% (active); with HOP-92 NSCLC, -23.1% (active). The growth in the experiment on NCI-H522 lung was -28.5% (active); in the experiment with A549/ATCC NSCLC, 14.1%; in the experiment on 786-0 renal, 5.51% (active); in the experiment on COLO 205 colon it was -59.2% (active).
Turning to `COC(=O)c1cc(C(=O)C(Br)Br)n2c1ccc1c3ccccc3ccc12`, the growth in the experiment on NCI-H23 lung was 69%; in the experiment with NCI-H226 lung, 64.2%; in the experiment with NCI-H322M lung, 89.4%; in the experiment on HOP-62 NSCLC, 56.7%; in the experiment with NCI-H460 lung, 18.4%; in the experiment on HOP-92 NSCLC it was 54.3%. Besides, the growth is 60.2% in the experiment with NCI-H522 lung, 40.8% with A549/ATCC NSCLC, 64.6% in the experiment with 786-0 renal and 55.3% with COLO 205 colon.
As for `CN1C(=O)/C(=C\C(=O)c2cc3ccccc3oc2=O)c2ccccc21`, the growth in the experiment on NCI-H23 lung is 46.3%; in the experiment with NCI-H226 lung it was 75.4%; in the experiment on NCI-H322M lung, 98.7%; in the experiment with HOP-62 NSCLC, 54.4%; in the experiment on NCI-H460 lung it was 92.1%; in the experiment with HOP-92 NSCLC, 64.3%. Moreover, the growth in the experiment with NCI-H522 lung was -68.8% (active); in the experiment with A549/ATCC NSCLC, 78.3%; with 786-0 renal it was 80.7%; in the experiment with COLO 205 colon, 52.2%.
Consider `c1n[nH]cc1-c1nc2ccc3cn[nH]c3c2c2c1CCCC2`, for which the growth is 90.2% with NCI-H23 lung; 46.4% in the experiment with NCI-H226 lung; 86.8% in the experiment on NCI-H322M lung; 79.9% in the experiment with HOP-62 NSCLC; 101% with NCI-H460 lung; 85.2% in the experiment with HOP-92 NSCLC. In addition, the growth in the experiment with NCI-H522 lung is 70.7%; in the experiment on A549/ATCC NSCLC it was 95.1%; with 786-0 renal it was 110%; in the experiment on COLO 205 colon, 102%.
